According to PubChem BioAssay AID1159580 (chemical genetic matrix, 2015):
Where “and” joins values, the source holds several entries; their conditions need not be identical. Identical values can stand only once. In all, about 5,500 compounds went through this assay and about 2,000 (36%) were called active. Another 18% or so got no clear call; they are omitted. No stated cut-off is given here; in the data, active means normalized growth mostly below about 0.91 (no sharp cut-off); inconclusive means no clear call, values can overlap the other calls; inactive means mostly above about 0.92. This is one part of the list.

Test: chemical genetic growth profiling, strain panel (AID 1159580);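 further: tested at 20 µM; growth read once vehicle control cultures reached saturation at 30 °C; 1 = growth at the plate median or of vehicle wells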
Conditions: S. cerevisiae deletion strains, growth OD

Measured: normalized growth

S=c1[nH]c2ccccc2s1
1 (inactive) and 0.821 (active): locus YHR030C, strain SLT2, stronger effect = lower value
0.99 (inactive) and 0.818 (active): locus YJL095W, strain BCK1, stronger effect = lower value
active: locus YAL026C, strain drs2, stronger effect = lower value 0.891 | locus YDR137W, strain rgp1, stronger effect = lower value 0.808 | locus YDR195W, strain ref2 1.18 [resistant] | locus YGR229C, strain SMI1, stronger effect = lower value 0.804 | locus YGR252W, strain gcn5, stronger effect = lower value 0.691 | locus YHR027C, strain rpn1, stronger effect = lower value 0.903 | locus YHR079C, strain IRE1, stronger effect = lower value 0.78 | locus YJR066W, strain TOR1, stronger effect = lower value 0.732
inactive: locus YAL013W, strain DEP1, stronger effect = lower value 1 | locus YAL021C, strain ccr4, stronger effect = lower value 0.941 | locus YAL030W, strain snc1, stronger effect = lower value 0.992 | locus YBL061C, strain skt5, stronger effect = lower value 0.986 | locus YBR009C, strain hhf1, stronger effect = lower value 0.972 | locus YBR021W, strain FUR4, stronger effect = lower value 1.06 | locus YBR023C, strain chs3, stronger effect = lower value 1.01 | locus YBR171W, strain sec66, stronger effect = lower value 0.965 | locus YBR229C, strain ROT2, stronger effect = lower value 0.989 | locus YBR231C, strain swc5, stronger effect = lower value 0.946 | locus YBR279W, strain paf1, stronger effect = lower value 0.982 | locus YCL011C, strain gbp2, stronger effect = lower value 0.966 | locus YCL016C, strain dcc1, stronger effect = lower value 1.02 | locus YCL029C, strain bik1, stronger effect = lower value 0.989 | locus YCL069W, strain vba3, stronger effect = lower value 0.983 | locus YCR088W, strain abp1, stronger effect = lower value 0.981 | locus YDL005C, strain med2, stronger effect = lower value 0.996 | locus YDL035C, strain GPR1, stronger effect = lower value 0.948 | locus YDL040C, strain nat1, stronger effect = lower value 0.983 | locus YDL074C, strain BRE1, stronger effect = lower value 0.975 | locus YDL101C, strain DUN1, stronger effect = lower value 0.99 | locus YDL134C, strain PPH21, stronger effect = lower value 0.985 | locus YDL185W, strain tfp1, stronger effect = lower value 0.979 | locus YDL192W, strain arf1, stronger effect = lower value 0.985 | locus YDR001C, strain nth1, stronger effect = lower value 0.992 | locus YDR069C, strain doa4, stronger effect = lower value 0.951 | locus YDR101C, strain arx1, stronger effect = lower value 1.01 | locus YDR150W, strain NUM1, stronger effect = lower value 0.986 | locus YDR159W, strain sac3, stronger effect = lower value 0.992 | locus YDR162C, strain NBP2, stronger effect = lower value 0.986 | locus YDR297W, strain sur2, stronger effect = lower value 0.97 | locus YDR318W, strain mcm21, stronger effect = lower value 0.996 | locus YDR334W, strain swr1, stronger effect = lower value 0.972 | locus YDR335W, strain msn5, stronger effect = lower value 0.984 | locus YDR388W, stronger effect = lower value 0.987 | locus YDR392W, strain spt3, stronger effect = lower value 0.879 | locus YDR502C, strain sam2, stronger effect = lower value 1 | locus YEL003W, strain gim4, stronger effect = lower value 0.952 | locus YEL037C, strain rad23, stronger effect = lower value 0.975 | locus YEL061C, strain CIN8 (second series), stronger effect = lower value 0.973 | locus YEL061C, strain CIN8, stronger effect = lower value 1.01 | locus YER015W, strain faa2, stronger effect = lower value 0.965 | locus YER016W, strain bim1, stronger effect = lower value 0.987 | locus YER110C, stronger effect = lower value 0.998 | locus YER111C, strain swi4, stronger effect = lower value 0.979 | locus YER155C, strain BEM2 (second series), stronger effect = lower value 0.986 | locus YER155C, strain BEM2, stronger effect = lower value 0.986 | locus YER167W, strain BCK2, stronger effect = lower value 1.02 | locus YFR010W, strain ubp6, stronger effect = lower value 0.95 | locus YGL078C, strain dbp3, stronger effect = lower value 1.02 | locus YGL086W, strain mad1, stronger effect = lower value 0.965 | locus YGL167C, strain pmr1, stronger effect = lower value 0.995 | locus YGL173C, strain kem1, stronger effect = lower value 0.91 | locus YGL227W, strain vid30, stronger effect = lower value 0.996 | locus YGL240W, strain doc1, stronger effect = lower value 0.923 | locus YGL248W, strain PDE1, stronger effect = lower value 0.991 | locus YGL253W, strain hxk2, stronger effect = lower value 0.938 | locus YGR078C, strain PAC10, stronger effect = lower value 0.958 | locus YGR135W, strain pre9, stronger effect = lower value 0.964 | locus YHR013C, strain ard1, stronger effect = lower value 1.02 | locus YHR079C, strain IRE1 (second series), stronger effect = lower value 1.01 | locus YHR094C, strain hxt1, stronger effect = lower value 1.02 | locus YHR129C, strain ARP1, stronger effect = lower value 0.992 | locus YHR142W, strain chs7, stronger effect = lower value 1.01 | locus YHR200W, strain rpn10, stronger effect = lower value 1.01 | locus YIL066C, strain RNR3, stronger effect = lower value 0.986 | locus YIL073C, strain SPO22, stronger effect = lower value 0.844 | locus YIL125W, strain kgd1, stronger effect = lower value 1.01 | locus YIR030C, strain dcg1, stronger effect = lower value 1.01 | locus YJL092W, strain hpr5, stronger effect = lower value 0.984 | locus YJL095W, strain BCK1 (second series), stronger effect = lower value 0.975 | locus YJL115W, strain asf1, stronger effect = lower value 0.983 | locus YJL129C, strain trk1, stronger effect = lower value 0.966 | locus YJL134W, strain LCB3, stronger effect = lower value 1 | locus YJL154C, strain vps35, stronger effect = lower value 0.983 | locus YJL164C, strain tpk1, stronger effect = lower value 1 | locus YJL166W, strain qcr8, stronger effect = lower value 0.962 | locus YJL168C, strain set2, stronger effect = lower value 0.996 | locus YJL187C, strain SWE1 (second series), stronger effect = lower value 0.964 | locus YJR043C, strain POL32, stronger effect = lower value 1 | locus YJR075W, strain HOC1, stronger effect = lower value 1.02
